The results in this text go back to PubChem BioAssay.

Experiment [1] is described as follows: reducers of endogenous Her2 protein level, primary screen, SKBR3 breast tumor cells, AlphaScreen, ATP viability (AID 461;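 active means Her2 level under about 52% in both replicate screens, with viability over 70% of control, limit read from the data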;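 on Her2 level: lower value means less Her2 protein in the cells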;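 on viability: percent of carrier control wells set as 100% viability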). Conditions: 18-24 h, measured here: SKBR3 viability, ATP luminescence, at 10 µM. On the technique in general: Bead proximity is the source of the signal in Alpha formats.
For experiment [2], the target named is Receptor tyrosine-protein kinase erbB-2 (Homo sapiens) (UniProt P04626). Described as above. Conditions: 18-24 h, at 10 µM, stronger effect = lower value.
Chain of Receptor tyrosine-protein kinase erbB-2 (Homo sapiens) (P04626 whole entry, looked up): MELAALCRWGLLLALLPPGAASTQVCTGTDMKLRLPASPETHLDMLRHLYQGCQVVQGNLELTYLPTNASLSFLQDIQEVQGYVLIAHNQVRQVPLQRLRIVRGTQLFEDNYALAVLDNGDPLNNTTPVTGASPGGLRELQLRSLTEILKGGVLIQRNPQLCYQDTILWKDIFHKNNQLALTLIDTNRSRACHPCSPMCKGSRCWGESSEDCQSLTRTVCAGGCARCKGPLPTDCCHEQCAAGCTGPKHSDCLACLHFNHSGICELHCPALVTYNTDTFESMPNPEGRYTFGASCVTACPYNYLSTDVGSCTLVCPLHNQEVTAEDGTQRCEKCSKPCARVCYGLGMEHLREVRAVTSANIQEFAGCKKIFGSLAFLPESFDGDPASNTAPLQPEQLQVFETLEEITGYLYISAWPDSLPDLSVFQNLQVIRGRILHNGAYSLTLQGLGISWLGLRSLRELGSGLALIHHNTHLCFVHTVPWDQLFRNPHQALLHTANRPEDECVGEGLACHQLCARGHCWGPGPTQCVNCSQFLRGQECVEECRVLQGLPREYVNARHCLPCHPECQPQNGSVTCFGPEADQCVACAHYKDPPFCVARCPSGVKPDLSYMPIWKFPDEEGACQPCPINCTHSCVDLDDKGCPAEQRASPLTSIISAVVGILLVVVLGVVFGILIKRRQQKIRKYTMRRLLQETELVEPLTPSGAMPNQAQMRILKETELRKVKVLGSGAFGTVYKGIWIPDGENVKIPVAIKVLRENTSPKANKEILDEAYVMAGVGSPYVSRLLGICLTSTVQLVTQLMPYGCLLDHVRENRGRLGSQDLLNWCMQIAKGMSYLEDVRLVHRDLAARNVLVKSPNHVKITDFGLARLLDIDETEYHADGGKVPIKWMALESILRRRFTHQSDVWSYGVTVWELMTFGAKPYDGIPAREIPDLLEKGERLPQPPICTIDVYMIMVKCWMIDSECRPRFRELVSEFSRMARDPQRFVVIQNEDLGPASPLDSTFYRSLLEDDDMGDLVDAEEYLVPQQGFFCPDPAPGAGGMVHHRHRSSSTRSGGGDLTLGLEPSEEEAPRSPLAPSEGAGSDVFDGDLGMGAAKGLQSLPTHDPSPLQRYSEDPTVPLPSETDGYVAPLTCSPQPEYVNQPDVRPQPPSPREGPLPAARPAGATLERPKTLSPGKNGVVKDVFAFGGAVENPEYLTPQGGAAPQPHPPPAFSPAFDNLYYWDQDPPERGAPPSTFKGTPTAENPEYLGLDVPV
Experiment [3] in a line: SK-BR-3 cell growth inhibitors, pilot screen, 24 h, human (AID 572;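 active means viability at or below 10% of carrier control in both of two separate runs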;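 further: compound exposure lasted between 18 and 24 h rather than exactly 24 h; 100% = carrier-treated control wells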). Conditions: SK-BR-3 viability, CellTiter-Glo luminescence, at 10 µM, stronger effect = lower value. For orientation: In ATP-based viability assays light output follows the ATP content of the culture.
A short description of experiment [4]: HUVEC growth inhibition – cell-based, human, primary screen (AID 575;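 active means viability at or below 30% in both replicate assays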;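 further: 100% = median of untreated cell wells with 0.1% DMSO on each plate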). Conditions: HUVEC proliferation, CellTiter-Glo luminescence, 72 h; at 10 µM; stronger effect = lower value.
Experiment [5] is described as follows: growth inhibitors of H69AR lung tumor, primary screen, human, duplicate replicates (AID 580;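 active means viability at or under a set limit in both replicates, limit being median viability minus 3 SD, cut at about 48% in these data, passing the limit was not always enough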;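 further: 100% = mean luminescence of untreated wells and 0% = no signal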). To be noted: H69AR lung tumor cells viability, ATP luminescence, 72 h; at 10 µM; stronger effect = lower value.
Experiment [6] can be described thus: reversal of MRP1-mediated doxorubicin resistance, pilot screen, H69AR cells, doxorubicin co-treatment (AID 601;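 active means viability loss from added drug above about 55%, and viability with drug at most 40%, in both replicates, limit read from the data, passing the limit was not always enough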). To be noted: CellTiter-Glo, 72 h, at 10 µM; for differential viability (reversal): stronger effect = higher value.
Experiment [7] in a line: 384-well plate pilot, post-Golgi transport modulator project, inhibition of yeast transport mutant growth (AID 636; in the data active means inhibition above about 31%). To be noted: absorbance 615 nm, about 18 h, stronger effect = higher value.
Experiment [8] is described as follows: growth suppression of yeast trafficking mutant, preliminary HTS, modulators of trafficking downstream of Golgi apparatus project, 1536-format plate, OD 615 nm (AID 637; in the data active means inhibition above about 30%). Conditions: yeast transport mutant growth, absorbance 615 nm, 18 h; stronger effect = higher value.
Experiment [9] in a line: OD615 S. cerevisiae growth inhibition, permissive medium, pilot counter-assay, permissive growth control for S. cerevisiae lifespan shortening project (AID 705;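 active means growth inhibition above 25% in both replicates, a cutoff set 3 SD above the mean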). To be noted: OD615, 24 h, at 10 µM, stronger effect = higher value.
Experiment [10] in a line: Restrictive medium S. cerevisiae growth inhibition, OD615, pilot screen of yeast lifespan reduction project, restrictive growth control (AID 706;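 active means growth inhibition above a set limit, 3 SD over mean compound inhibition, in both replicates, cut at about 43% in these data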;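 further: modified DeaD lifespan yeast strain shifted to restrictive glucose medium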). Conditions: OD615, 48 h, at 10 µM, stronger effect = higher value.
The nature of experiment [11]: viability gain of MRP-1-high H69AR cells under doxorubicin, pilot screen, MRP-1 activator project, CellTiter-Glo, duplicate (AID 807;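 active means viability increase at or above a cutoff of the median across tested compounds plus 3 SD, cut at about 8.5% in these data, passing the limit was not always enough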;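 further: compound pretreatment 18-22 h then 72 h combined with doxorubicin; 0% = doxorubicin alone and 100% = vehicle without doxorubicin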). To be noted: H69AR viability with doxorubicin, CellTiter-Glo luminescence; at 10 µM; stronger effect = higher value.
A short description of experiment [12]: growth suppression of beta-catenin knockout HCT116, pilot screen, human colon tumor cells (AID 823).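 Further: 0% = wells killed by 20 µM Hyamine and 100% = untreated DMSO cell wells.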 Conditions: CellTiter-Glo, 60 h, at 10 µM, stronger effect = lower value.
Experiment [13] in a line: growth suppression of PTEN-deleted HCT116, pilot screen, cell-based, HCT116 clonal line, CellTiter-Glo (AID 824;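 active means viability at or below 27.92% in each of two runs, the all-compound median minus 4 SD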;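 further: 0% = 20 µM Hyamine control and 100% = vehicle cell control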). To be noted: 60 h, at 10 µM, stronger effect = lower value.
Experiment [14] can be described thus: inhibitors of the yeast RAM network, pilot screen, dse1pr::URA3 reporter, 5-FOA selection (AID 869;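 active means inhibition over a set limit, the all-compound mean plus 3 SD, in both replicate runs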;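 further: 0% = DMSO wells with no growth and 100% = 10 µM 1-NA-PP1 with full growth; RAM network block rescues cells from 5-FOA so hits raise OD615 growth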). To be noted: S. cerevisiae dse1pr::URA3 5-FOA growth, OD615, 2 d; at 10 µM; stronger effect = higher value; strain carries analog-sensitive mutant Cbk1 kinase.
Experiment [15] is described as follows: RAM signaling pathway blockade in yeast – S. cerevisiae, Pdr1DBD-CYC8 efflux-inhibited sensitized strain, primary screen (AID 1298;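 active means RAM network inhibition above 8.4% in each of two replicates, 3 SD over the compound average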;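 further: 0% = DMSO untreated cells without growth and 100% = 10 µM 1-NA-PP1 full growth; higher means more yeast growth rescued from 5-FOA killing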). To be noted: S. cerevisiae cbk1-as DSE1-URA3 strain, 5-FOA growth OD615, 2 d; at 50 µM; stronger effect = higher value.
[16] abbreviates: H69AR cells + 2 uM doxorubicin, measured here: viability with 2 uM doxorubicin, stronger effect = lower value.
[17] abbreviates: H69AR cells, compound alone cytotoxicity.

Molecules are shown by their SMILES. Inconclusive results are not listed. Activity calls are given as the source filed them.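 How the source made its calls, unless noted: active means cell viability at or below a set limit in both duplicate runs, the limit being the all-compound median minus 4 SD (cut at about 23% in these data, passing the limit was not always enough); inconclusive means no clear call, values can overlap the other calls; inactive means the rest.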

Usually viability stands for a read-out of living cells in per cent, often relative to untreated cells. Broadly, the inhibition is the relative decrease from the control value, in per cent. Regarding `CCOC(=O)c1ccccc1NC(=O)c1ccc2c(=O)n3c(nc2c1)CCCCC3`, the viability in [1] is 87.5%; in experiment [3], 87.5% (inactive); in experiment [4], 84.9% (inactive); in experiment [5], 84.4% (inactive); in experiment [6] (setting [16]), 93.5%; in [6] (setting [17]), 84.4%. Moreover, the values for the viability in experiment [12] and in [13] were 82.5% (inactive) and 81.2% (inactive), respectively. Also, the Her2 level in experiment [2] was 84.5% (inactive). Moreover, the differential viability (reversal) in experiment [6] (H69AR cells + 2 uM doxorubicin) was -9.15% (inactive). Also, the inhibition in experiment [7] was -4.53% (inactive); in experiment [8], 0.67% (inactive); in [14], 1.7% (inactive). Further, the growth inhibition was -5.51% (inactive) in [9] and -0.78% (inactive) in experiment [10]. The viability increase in [11] is -1.73% (inactive). Further, the RAM network inhibition in experiment [15] is 18.8% (active).
Consider `O=C(c1ccc(=O)[nH]c1)N(Cc1ccco1)C1(C(=O)NC2CCCC2)CCCCC1`, for which the viability in experiment [1] is 102%; in experiment [3], 102% (inactive); in [4] it was 102% (inactive); in experiment [5], 104% (inactive); in experiment [6] (setting [16]), 91.7%; in experiment [6] (setting [17]) it was 104%. Besides, the viability in [12] is 98.6% (inactive); in experiment [13], 100% (inactive). Moreover, in experiment [2], the Her2 level is 99.5% (inactive). For the same compound, the differential viability (reversal) in experiment [6] (H69AR cells + 2 uM doxorubicin) was 11.9% (inactive). Further, the figures for the inhibition in [7], in experiment [8] and in experiment [14] were -7.81% (inactive), -3.17% (inactive) and -0.16% (inactive), respectively. Also, the growth inhibition in [9] is 2.31% (inactive); in experiment [10], -5.5% (inactive). For the same compound, in experiment [11], the viability increase was -2% (inactive). Besides, the RAM network inhibition in [15] was 1.35% (inactive).
Turning to `CCN(C(=O)c1cc(Cl)ccc1OC)c1ccccc1`, the viability in [1] was 91.5%; in experiment [3], 91.5% (inactive); in experiment [4] it was 95.6% (inactive); in experiment [5] it was 103% (inactive); in [6] (setting [16]), 101%; in experiment [6] (setting [17]), 103%. In addition, the figures for the viability in [12] and in experiment [13] were 89.5% (inactive) and 90% (inactive), respectively. In addition, the Her2 level in experiment [2] is 110% (inactive). Besides, the differential viability (reversal) in [6] (H69AR cells + 2 uM doxorubicin) is 2.06% (inactive). Also, the inhibition in [7] was 1.04% (inactive); in experiment [8], -10.3% (inactive); in [14] it was 2.85% (inactive). Besides, the growth inhibition in experiment [9] was -16.1% (inactive); in experiment [10] it was -19.6% (inactive). In addition, the viability increase in [11] was -2.05% (inactive). Moreover, the RAM network inhibition in [15] was 3.26% (inactive).
Regarding `COCCCNC(=O)CSc1ccc(Cl)cc1`, the viability was 94.5% in experiment [1]; 94.5% (inactive) in experiment [3]; 81.8% (inactive) in [4]; 95.3% (inactive) in [5]; 91.9% in experiment [6] (setting [16]); 95.3% in [6] (setting [17]). Further, the figures for the viability in [12] and in [13] were 106% (inactive) and 97.8% (inactive), respectively. For the same compound, the Her2 level in experiment [2] was 85% (inactive). In experiment [6] (H69AR cells + 2 uM doxorubicin), the differential viability (reversal) is 3.39% (inactive). Besides, the inhibition is 0% (inactive) in [7], -2.67% (inactive) in [8] and 2.25% (inactive) in experiment [14]. Further, the growth inhibition is 1.36% (inactive) in experiment [9] and -6.93% (inactive) in experiment [10]. The viability increase in experiment [11] is -1.7% (inactive). In addition, the RAM network inhibition in experiment [15] is 2.53% (inactive).
In the case of `COc1cc2c(cc1OC)C(C)N(C(=O)Cn1ncc3c1-c1ccccc1OC3)CC2` (stereo not given), the viability in experiment [1] was 90.5%; in [3] it was 90.5% (inactive); in experiment [4], 111% (inactive); in experiment [5], 87.2% (inactive); in [6] (setting [16]) it was 86.9%; in [6] (setting [17]), 87.2%. Moreover, the viability was 89.5% (inactive) in experiment [12] and 89.8% (inactive) in [13]. In addition, the Her2 level in [2] is 104% (inactive). Further, the differential viability (reversal) in [6] (H69AR cells + 2 uM doxorubicin) was 0.365% (inactive). Moreover, the inhibition in experiment [7] was -2.31% (inactive); in experiment [8], 2.33% (inactive); in experiment [14], 0.41% (inactive). In addition, the growth inhibition in [9] is -9.09% (inactive); in [10], -8.14% (inactive). For the same compound, the viability increase in experiment [11] is -2.56% (inactive). Besides, the RAM network inhibition in [15] is 1.88% (inactive).
